Molecules are shown by their SMILES. Several values for one entry are separate records, joined by “and”; a condition that tells them apart may be missing. Identical values can stand only once. Inconclusive results are not listed. The source holds several records for some structures; these can differ, active in one and inactive in another. Activity calls are given as the source filed them. How the source made its calls, unless noted: active means hit-call score of the fitted dose curve at least 0.9, where 1 is the maximum; inactive means score below 0.9.

Here are results for 17 compounds from PubChem BioAssay (EPA / NIEHS).

Read-out in experiment [1]: Monokine induced gamma interferon (MIG), CXCL9 (gene 4283)
In words: BSK_3C_MIG: BioMAP Diversity Plus: 3C Assay for Monokine induced gamma interferon (MIG) Biomarker Activity (AID 2283021).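 On AC50: MIG protein level measured by immunoassay in the treated endothelial cultures.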 Particulars: primary human endothelial cells (HUVEC); actives raise or lower the signal. The gist of the method:
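ELISA-measured MIG in dosed HUVEC 3C cultures at 24 h, analysed by bidirectional fitting with DMSO defining baseline activity.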

The target in experiment [2] is human Vitamin D Receptor (VDR), VDR (gene 7421) (UniProt P11473). Put plainly: ATG_VDR_TRANS: Attagene TRANS-FACTORIAL HepG2 Assay for human Vitamin D Receptor (VDR) (AID 2283022; active means hit-call score of the fitted dose curve at least 0.9, where 1 is the maximum). The gist of the method:
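Multiplexed TRANS reporter in HepG2; 24 h treatment; reporter mRNA by RT-PCR plus capillary electrophoresis; upregulation scored relative to DMSO.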

The nature of experiment [3]: BSK_3C_SRB: Viability Assessment in the BioMAP Diversity Plus: 3C Assay (AID 2283023).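 Further: fitted both ways against DMSO so a hit may be signal rise or drop.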 Particulars: primary human endothelial cells (HUVEC). The gist of the method: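 Overt cytotoxicity is gauged in parallel confluent HUVEC cultures by SRB total-protein staining at the time of biomarker measurement, 24 h after dosing. Gain or loss of signal is fitted versus DMSO.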
Read-out in experiment [4]: Matrix Metallopeptidase 1 (MMP1), MMP1 (gene 4312)
Put plainly: BSK_BE3C_MMP1: BioMAP Diversity Plus: BE3C Assay for Matrix Metallopeptidase 1 (MMP1) Biomarker Activity (AID 2283024). Particulars: primary human bronchial epithelial cells; actives raise or lower the signal. The gist of the method:
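In this multiplexed primary-cell system, human bronchial epithelium received chemicals for 24 h before an ELISA for MMP1. Values reflect bidirectional fits normalised to the DMSO baseline.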

Experiment [5] is described as follows: BSK_3C_Vis: BioMAP Diversity Plus: 3C Assay for Morphology Visualization (AID 2283025).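 Further: fitted both ways so gain or loss versus DMSO counts.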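 On AC50: light microscopy image of cell morphology used as background control.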 Particulars: primary human endothelial cells (HUVEC). The gist of the method:
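Light-microscopy morphology readout, 24 h exposure, human primary umbilical vein endothelium; analysed relative to DMSO with bidirectional fitting.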

Read-out in experiment [6]: Pselectin, SELP (gene 6403)
Put plainly: BSK_4H_Pselectin: BioMAP Diversity Plus: 4H Assay for Pselectin Biomarker Activity (AID 2283026). The note with it: primary human endothelial cells (HUVEC); actives raise or lower the signal. The procedure, abridged:
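Bidirectional fits against DMSO gave the endpoint. Cells: primary human umbilical vein endothelium, chemical-treated for 24 h before ELISA detection of P-selectin.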

Experiment [7] in a line: BSK_4H_SRB: Viability Assessment in the BioMAP Diversity Plus: 4H Assay (AID 2283027).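 Further: cells exposed to compound for 24 h before staining.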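 On AC50: curves fitted both ways versus DMSO so AC50 may be loss or gain.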 Particulars: primary human endothelial cells (HUVEC). The procedure, abridged:
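Cytotoxicity read-out in primary human endothelial cells: after 24 h compound exposure, cells were TCA-fixed (10%), stained with 0.1% SRB and absorbance taken at 560 nm. Values fitted in both directions relative to DMSO.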

Experiment [8] can be described thus: BSK_BE3C_SRB: Viability Assessment in the BioMAP Diversity Plus: BE3C Assay (AID 2283028).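 Further: measured 24 h after chemical dosing.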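 On AC50: fitted both ways so AC50 may mark signal gain or loss versus DMSO.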 The note with it: primary human bronchial epithelial cells. The gist of the method:
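SRB total-protein staining (0.1%, after TCA fixation) of chemically dosed human bronchial epithelial primary cells at 24 h; DMSO serves as the negative control for bidirectional curve fitting.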

Read-out in experiment [9]: Thrombomodulin, THBD (gene 7056)
In words: BSK_3C_Thrombomodulin: BioMAP Diversity Plus: 3C Assay for Thrombomodulin Biomarker Activity (AID 2283029). The note with it: primary human endothelial cells (HUVEC); actives raise or lower the signal. The gist of the method:
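In a multiplexed primary-cell system, human umbilical vein endothelium received chemical and was assayed 24 h later for thrombomodulin by ELISA. Parallel cultures were SRB-stained (0.1% SRB after 10% TCA fixation, read at 560 nm) to flag cytotoxicity.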

Read-out in experiment [10]: Urokinase-type plasminogen activator receptor (uPAR), PLAUR (gene 5329)
In words: BSK_4H_uPAR: BioMAP Diversity Plus: 4H Assay for Urokinase-type plasminogen activator receptor (uPAR) Biomarker Activity (AID 2283030). The note with it: primary human endothelial cells (HUVEC); actives raise or lower the signal. The gist of the method: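 Endpoint derived via bidirectional curve fitting against DMSO baseline; readout was ELISA detection of uPAR on umbilical vein endothelial cells at 24 h post-treatment, with SRB-stained parallel cultures assessing cytotoxicity.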

Sequence of human Vitamin D Receptor (VDR), VDR (gene 7421) (P11473 whole entry, looked up): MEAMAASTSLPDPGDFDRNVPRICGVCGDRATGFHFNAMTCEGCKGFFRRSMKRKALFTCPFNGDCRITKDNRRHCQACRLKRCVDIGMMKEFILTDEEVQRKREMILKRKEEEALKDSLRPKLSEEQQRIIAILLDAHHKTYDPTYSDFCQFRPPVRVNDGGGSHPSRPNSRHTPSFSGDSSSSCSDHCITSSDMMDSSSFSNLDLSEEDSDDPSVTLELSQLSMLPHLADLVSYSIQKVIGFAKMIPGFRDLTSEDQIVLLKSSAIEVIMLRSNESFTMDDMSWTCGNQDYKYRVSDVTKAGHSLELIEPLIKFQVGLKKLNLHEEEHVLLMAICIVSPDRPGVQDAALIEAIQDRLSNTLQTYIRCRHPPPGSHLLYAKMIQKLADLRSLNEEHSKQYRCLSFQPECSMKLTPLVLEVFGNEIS

For the compound `CC(COc1ccc(Oc2ccccc2)cc1)Oc1ccccn1` (stereo not given), the outcome in experiment [1], in experiment [2], in experiment [4], in experiment [5], in experiment [6] and in experiment [7] was inactive. In addition, the result in [8], in experiment [9] and in [10] was inactive. In addition, the AC50 in experiment [3] is 20 µM (active).
Turning to `CCOC(=O)COc1cc(-c2nn(C)c(OC(F)F)c2Cl)c(F)cc1Cl`, the outcome in [1], in experiment [2], in experiment [3], in [4], in experiment [5] and in experiment [7] was inactive. The outcome in [8], in experiment [9] and in [10] was inactive. The AC50 in experiment [6] is 6.73 µM (active).
In the case of `C#CCC1=C(C)C(OC(=O)C2C(C=C(C)C)C2(C)C)CC1=O` (stereo not given), the outcome in experiment [1], in [2], in experiment [4], in [5], in experiment [9] and in experiment [10] was inactive. Moreover, the AC50 in [3] is 28.5 µM (active); in experiment [6] it was 31.6 µM (active); in [7], 33.8 µM (active); in [8], 18 µM (active).
For `CSc1nc(NC(C)C)nc(NC(C)C)n1`, the result in experiment [1], in experiment [2], in experiment [4], in [5], in [6] and in experiment [7] was inactive. Moreover, the result in [8], in experiment [9] and in experiment [10] was inactive. Further, the AC50 in experiment [3] is 14 µM (active).
Take `CN(C)NC(=O)CCC(=O)O`: the outcome in [1], in [2], in [3], in [4], in experiment [5] and in experiment [6] was inactive. The outcome in [7], in experiment [8], in [9] and in [10] was inactive.
With `CN1COCN(Cc2cnc(Cl)s2)C1=N[N+](=O)[O-]`, the outcome in experiment [1], in [2], in [3], in [4], in [5] and in [6] was inactive. The outcome in [7], in [8], in experiment [9] and in experiment [10] was inactive.
As to `CCc1cccc(C)c1N(C(=O)CCl)C(C)COC` (stereo not given), the outcome in experiment [1], in [2], in [3], in [4], in experiment [7] and in [8] was inactive. Also, the outcome in [9] and in experiment [10] was inactive. Moreover, the figures for the AC50 in experiment [5] and in [6] were 39 µM (active) and 13.6 µM (active), respectively.
On to `CNC(=O)Oc1cccc2c1OC(C)(C)O2`, for which the outcome in [1], in [2], in [4], in [5], in experiment [7] and in experiment [8] was inactive. Besides, the outcome in experiment [9] and in [10] was inactive. The AC50 is 20 µM (active) in experiment [3] and 16.7 µM (active) in [6].
For `CCCCN(CC)c1c([N+](=O)[O-])cc(C(F)(F)F)cc1[N+](=O)[O-]`, the outcome in experiment [1], in experiment [2], in experiment [4], in experiment [6], in [7] and in [8] was inactive. The outcome in experiment [9] and in experiment [10] was inactive. For the same compound, the AC50 was 16.4 µM (active) in experiment [3] and 39 µM (active) in [5].
`CC(C)=CC1C(C(=O)OCN2C(=O)C3=C(CCCC3)C2=O)C1(C)C` (stereo not given): the result in experiment [1], in experiment [2], in experiment [5], in experiment [7], in experiment [8] and in [9] was inactive. In addition, the half-maximal activity concentration (AC50) is 27.2 µM (active) in [3], 11.3 µM (active) in [4], 20 µM (active) in experiment [6] and 8.64 µM (active) in [10].
Consider `COc1cc(OC)nc(Sc2cccc(Cl)c2C(=O)O)n1`, for which the result in experiment [1], in experiment [2], in experiment [3], in experiment [4], in experiment [5] and in experiment [6] was inactive. Further, the outcome in [7], in experiment [8], in [9] and in experiment [10] was inactive.
Consider `CCC(CC)Nc1c([N+](=O)[O-])cc(C)c(C)c1[N+](=O)[O-]`, for which the result in experiment [1], in experiment [2] and in experiment [10] was inactive. Moreover, the half-maximal activity concentration (AC50) was 16.7 µM (active) in experiment [3]; 20 µM (active) in experiment [4]; 13.7 µM (active) in experiment [5]; 28.5 µM (active) in experiment [6]; 35.6 µM (active) in [7]; 20 µM (active) in experiment [8]. The AC50 in [9] is 15.5 µM (active).
Turning to `C[N+]1(C)CCCCC1`, the outcome in experiment [1], in experiment [3], in experiment [4], in experiment [5], in experiment [6] and in experiment [7] was inactive. Further, the result in [8], in [9] and in [10] was inactive.
As to `CN(C)[C@@H]1C(=O)C(C(N)=O)=C(O)[C@@]2(O)C(=O)C3=C(O)c4c(O)cccc4[C@@](C)(O)[C@H]3[C@H](O)[C@@H]12`, the result in experiment [1], in [3], in experiment [4], in [5], in experiment [6] and in experiment [7] was inactive. The result in experiment [8], in experiment [9] and in experiment [10] was inactive. The concentration at half-maximal activity (AC50) in experiment [4] is 15.8 µM (active).
As for `O=[N+]([O-])c1cc(C(F)(F)F)c(Cl)c([N+](=O)[O-])c1Nc1ncc(C(F)(F)F)cc1Cl`, the AC50 is 3.73 µM (active) and 5.09 µM (active) in experiment [1]; 1.49 µM (active) in experiment [3]; 3.93 µM (active) in experiment [4]; 1.5 µM (active) and 2.12 µM (active) in [5]; 1.18 µM (active) and 2.13 µM (active) in [6]; 1 µM (active) and 2.39 µM (active) in experiment [7]. For the same compound, the AC50 in experiment [8] is 1.79 µM (active) and 4.1 µM (active); in [9], 774 nM (active) and 2.49 µM (active); in experiment [10], 1.4 µM (active) and 2.25 µM (active). In addition, the compound was called inactive in experiment [2] and in experiment [3].
With `S=C1NCCN1`, the outcome in experiment [1], in experiment [2], in experiment [3], in experiment [4], in experiment [6] and in [7] was inactive. For the same compound, the result in experiment [8], in [9] and in experiment [10] was inactive. Besides, in [5], the AC50 was 39 µM (active).
For `CSC1=N[C@@](C)(c2ccccc2)C(=O)N1Nc1ccccc1`, the result in experiment [1], in [2], in experiment [4], in [5], in [6] and in experiment [8] was inactive. The outcome in experiment [9] and in [10] was inactive. In addition, the concentration at half-maximal activity (AC50) was 7.26 µM (active) in experiment [3] and 2.88 µM (active) in experiment [7].

For orientation: AC50 means the midpoint of the concentration-response curve, whichever way the signal moves.
